Results: PubChem BioAssay AID1458 (National Center for Advancing Translational Sciences (NCATS), 2008)
Hit rate of the full screen: of about 210,000 compounds, about 5,900 (2.8%) were called active. Inconclusive results (about 5%) are left out. Calls follow the shape of the dose curve; as a rule, active = well fitted activation curve with a large enough effect; inconclusive = small, poorly fitted or top-dose-only effect; inactive = no such curve, though single readings can be large or run the other way. The entries come from a sample that favours actives as a whole. Entries that show only a call come without a potency.

Assay: qHTS Assay for Enhancers of SMN2 Splice Variant Expression; also: nearly all actives have a fitted effect of over 55% in size
Settings: HEK293 SMN2-luciferase splicing reporter, luminescence, 30-36 h; series mostly up to 46.1 µM
Method in brief: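 HEK293 cells carry an SMN2 minigene-luciferase reporter in which exon 7 inclusion puts luciferase in frame. Cells were seeded at 2000 cells/well, attached for 10-12 hours, then exposed to compounds for 30-36 hours at 37C before ONE-Glo luminescence.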
Potency is read from the fitted curve at half-maximal effect.

Row | SMILES | Potency | activity change, positive = activation
1 | COc1ccc(/C=N/S(=O)(=O)c2ccccc2)cc1OC | inactive | –
2 | Cc1cnc(C(=O)OCC(=O)N2CCc3ccccc32)cn1 | inactive | –
3 | Cc1ccccc1Nc1nc(N)nc(CN2CCN(c3ccccn3)CC2)n1 | inactive | –
4 | CC(=C/c1ccccc1)/C=N/NC(=O)c1cc(C)oc1C | 15.8 µM (active) | –
5 | CCc1ccccc1NC(=O)c1ccc2c(c1)CCN2S(C)(=O)=O | inactive | –
6 | Cc1cc(NC(=O)Nc2ccccc2)n(-c2ccccc2)n1 | inactive | –
7 | C(=N\Nc1ccc2ccccc2n1)/c1ccc2c(c1)OCO2 | inactive | –
8 | COc1cccc(NC(=O)N2CCN(C(=O)c3nsc4ccccc34)CC2)c1 | inactive | –
9 | Cc1ccccc1-c1nc(CS(=O)(=O)CC(=O)Nc2cc(Cl)cc(Cl)c2)c(C)o1 | inactive | –
10 | Cc1ccc(Nc2nnc(SCc3ccccc3)s2)cc1 | 14.1 µM (active) | –
11 | Cc1ccc(C(=O)CS(C)(=O)=O)cc1 | inactive | –
12 | COc1ccc(C(=O)n2nc(-c3ccc(C)cc3)nc2N)cc1OC | inactive | –
13 | COc1ccc(-c2nc(CN3CCC(C(=O)NCCN(CC(C)C)CC(C)C)CC3)c(C)o2)cc1OC | inactive | –
14 | CCC(C)(C)NC(=O)C(c1cccn1C)N(Cc1ccc(C)cc1)C(=O)Cn1nnc2ccccc21 (centres undefined) | 15.8 µM (active) | –
15 | Cc1c(NS(=O)(=O)c2ccc(Cl)cc2)c(=O)n(-c2ccccc2)n1C | inactive | –
16 | Cc1nnc(C)n1/N=C/c1ccc(C(C)C)cc1 | inactive | –
17 | CCOC(=O)c1ccc(N2C(=O)c3n[nH]c(-c4ccco4)c3C2c2ccc(O)cc2)cc1 (centres undefined) | inactive | –
18 | N#Cc1cccc(NC(=O)COC(=O)c2ccccc2C(=O)c2ccc(Cl)c([N+](=O)[O-])c2)c1 | inactive | –
19 | O=C(COc1ccc(Cl)cc1)Nc1ccc(-c2nc3cc(Cl)ccc3o2)c(O)c1 | inactive | –
20 | O=C(NCC12CC3CC(CC(C3)C1)C2)c1cc2nc(-c3ccccc3)cc(C(F)(F)F)n2n1 | inactive | –
21 | O=C(c1cccs1)C1C(c2ccc(Br)cc2)NC(=S)NC1(O)C(F)(F)F (centres undefined) | 12.6 µM (active) | –
22 | COC(=O)c1ccccc1NS(=O)(=O)c1ccc2c(c1)CCCN2C(C)=O | inactive | –

Row | SMILES | Potency | activity change, positive = activation
23 | Cc1ccc(NC(=O)c2sccc2C)cc1[N+](=O)[O-] | 14.1 µM (active) | –
24 | COc1ccc(NC(=O)c2ccc(OC)cc2)cc1 | 11.2 µM (active) | –
25 | CN(Cc1ccccc1)C(=O)c1cn(C)c2ccc(S(=O)(=O)N3CCCCC3)cc2c1=O | inactive | –
26 | CC(=NCC1CCCO1)c1c(O)[nH]c(=O)[nH]c1=O (centres undefined) | inactive | –
27 | N#Cc1ccc(OCc2nnc(-c3ccc([N+](=O)[O-])cc3)o2)cc1 | inactive | –
28 | Cc1ccc(F)cc1NC(=O)CCSc1nc(-c2ccco2)cc(C(F)(F)F)n1 | inactive | –
29 | Cc1ccc(Cl)cc1NC(=O)CCS(=O)(=O)c1ccc(Br)s1 | inactive | –
30 | Cc1nnc(NCc2ccccc2)c2c1nnn2Cc1ccc(F)cc1 | inactive | –
31 | CC(=O)c1c(C)n(S(=O)(=O)c2ccc(Cl)cc2)c2ccc(NS(=O)(=O)c3ccc(Cl)cc3)cc12 | inactive | –
32 | COc1ccc(C(=O)n2nc(-c3ccc(Cl)cc3)nc2N)cc1OC | 25.1 µM (active) | –
33 | C/C=C(\C)C(=O)O[C@H]1CC(C)=C2C(=O)C=C(C)C2[C@@H]2OC(=O)[C@@](C)(OC(=O)C=C(C)C)C21 (some centres undefined) | inactive | –
34 | O=S(=O)(Nc1ccccn1)c1ccc(Oc2ccccc2)cc1 | inactive | –
35 | CS(=O)(=O)c1ccc2nc(NC(=O)C3CCCCC3)sc2c1 | inactive | –
36 | COCCNc1ncnc2ccc(-c3ccccc3CN(C)C)cc12 | inactive | –
37 | O=C(Nc1ccc(Cl)cn1)Nc1cccs1 | inactive | –
38 | Cc1oc(C)c2c(=O)cc(-c3ccc4c(c3)OCO4)cc(OC(=O)c3ccc(Cl)cc3)c12 | inactive | –
39 | CCOC(=O)c1nn(-c2cccc(C)c2)cc1C(=O)c1ccccc1 | 10 µM (active) | –
40 | Clc1ccc(-c2nnc(SCc3nc4ccccc4s3)o2)cc1 | inactive | –
41 | O=C(Nc1nc(-c2ccncc2)cs1)C1COc2ccccc2O1 (centres undefined) | inactive | –
42 | COc1ccc(-c2csc(NC(=O)c3ccc(N4C(=O)CCC4=O)cc3)n2)cc1OC | inactive | –
43 | Cc1cc(/C=C2/C(=N)N3C(=NC2=O)SN=C3S(C)(=O)=O)c(C)n1-c1ccccc1 | 15.8 µM (active) | –
44 | Cc1cc(C)cc(NS(=O)(=O)c2ccc3[nH]cc(C(=O)N4CCCCC4)c(=O)c3c2)c1 | inactive | –

Row | SMILES | Potency | activity change, positive = activation
45 | O=C(c1ccc2c(c1)N(Cc1ccccc1)C(=O)c1ccccc1S2(=O)=O)N1CCCC1 | inactive | –
46 | Cc1cccc(Cn2c(SCc3ccc(C(=O)N4CCC(C)CC4)cc3)nc3ccncc32)c1 | inactive | –
47 | CC1CCN(S(=O)(=O)c2ccc3c(c2)N(CC(=O)NCc2ccccc2Cl)C(=O)CO3)CC1 | inactive | –
48 | O=c1[nH]c(CN2CCOCC2)nc2cc(Cl)ccc12 | inactive | –
49 | Cc1cccc(C)c1Nc1nnc(SCC(=O)Nc2sccc2C#N)s1 | inactive | –
50 | CN(C)c1ccnc2sc(C(=O)c3ccccc3)c(N)c12 | 14.1 µM (active) | –
51 | Cc1ccc2nc(CC(=O)c3ccc4ccccc4c3)c(=O)[nH]c2c1 | – | -3.77% [at 9.22 µM] (inactive)
52 | Cc1ccc(NC(=O)Nc2ccc3oc(C)nc3c2)cc1 | 11.2 µM (active) | –
53 | CCCn1c(=N)n(CC(O)COc2ccccc2OC)c2ccccc21 (centres undefined) | inactive | –
54 | CC1=C(C(=O)Nc2ccccc2)C(c2ccc(C)cc2)n2nc(SCc3ccccc3C)nc2N1 (centres undefined) | inactive | –
55 | Cc1ccc(C(=O)NC2CCN(C(=O)N3CCOCC3)CC2)cc1 | inactive | –
56 | Oc1cccc2ccc(/C=C/c3ccc(Br)s3)nc12 | 8.91 µM (active) | –
57 | NC(=O)c1sc(-c2ccsc2)cc1N | inactive | –
58 | Cc1ccc(-c2nnc(SC(C)C#N)n2N)cc1 (centres undefined) | inactive | –
59 | Cc1ccc2nc(-c3ccccc3)cc(C(=O)O)c2c1 | inactive | –
60 | CCc1cc2c(cc(C(=O)OC)n2Cc2nc(-c3ccc(C)cc3)oc2C)s1 | inactive | –
61 | CCCCOc1ccc(C(=O)Nc2cccc(-c3nc4ccccc4o3)c2C)cc1 | inactive | –
62 | CCc1nc2c(cnn2-c2ccc(C)cc2)c(=O)n1-c1ccc(C)cc1 | inactive | –
63 | Cc1nc(SCCOc2ccc(Cl)cc2)[nH]c(=O)c1Cc1ccccc1 | inactive | –
64 | Cc1ccc(-c2cc(C(=O)NCc3cn(C)nc3C)c3cc(Br)ccc3n2)cc1 | inactive | –
